The nature of assay [1]: p53 stabilisation in HPV-positive human cells, imaging, p53-positive nuclei imaging, 24 h, 48 h (AID 1508601). The settings on record: 24/48 h.
The target in assay [2] is Cellular tumor antigen p53 (Homo sapiens) (UniProt P04637). Described as above. Conditions: 24/48 h, stronger effect = higher value.
[3] abbreviates: measured here: cell number at 24 h, Library stock concentration: 3.33 mM.
Setting [4] is: measured here: cell number at 48 h, Library stock concentration: 3.33 mM.
Where [5] appears, read: Library stock concentration: 3.33 mM.
The mark [6] stands for this setting: measured here: p53 positive nuclei at 24 h, Library stock concentration: 3.33 mM.
[7] abbreviates: measured here: cell number at 24 h, Library stock concentration: 80 uM.
The mark [8] stands for this setting: measured here: cell number at 24 h, Library stock concentration: 400 uM.
Where [9] appears, read: measured here: cell number at 24 h, Library stock concentration: 2 mM.
[10] abbreviates: measured here: cell number at 24 h, Library stock concentration: 10 mM.
The mark [11] stands for this setting: measured here: cell number at 48 h, Library stock concentration: 80 uM.
The mark [12] stands for this setting: measured here: cell number at 48 h, Library stock concentration: 400 uM.
[13] abbreviates: measured here: cell number at 48 h, Library stock concentration: 2 mM.
[14] abbreviates: measured here: cell number at 48 h, Library stock concentration: 10 mM.
Where [15] appears, read: Library stock concentration: 80 uM.
Setting [16] is: Library stock concentration: 400 uM.
The mark [17] stands for this setting: Library stock concentration: 2 mM.
Where [18] appears, read: Library stock concentration: 10 mM.
[19] abbreviates: measured here: p53 positive nuclei at 24 h, Library stock concentration: 80 uM.
The mark [20] stands for this setting: measured here: p53 positive nuclei at 24 h, Library stock concentration: 400 uM.
The mark [21] stands for this setting: measured here: p53 positive nuclei at 24 h, Library stock concentration: 2 mM.
Setting [22] is: measured here: p53 positive nuclei at 24 h, Library stock concentration: 10 mM.

Among all 5,700 compounds or so, about 85 (1%) were called active. No stated cut-off is given here; in the data, active means p53-positive nuclei above about 36% (passing the limit was not always enough); inactive means the rest. The full list was thinned out, with actives kept by preference. Peptide text beside a SMILES is read from it. * marks the point of attachment. Cbz = O=C(OCc1ccccc1)*

Cellular tumor antigen p53 (Homo sapiens), sequence (P04637 whole entry, looked up): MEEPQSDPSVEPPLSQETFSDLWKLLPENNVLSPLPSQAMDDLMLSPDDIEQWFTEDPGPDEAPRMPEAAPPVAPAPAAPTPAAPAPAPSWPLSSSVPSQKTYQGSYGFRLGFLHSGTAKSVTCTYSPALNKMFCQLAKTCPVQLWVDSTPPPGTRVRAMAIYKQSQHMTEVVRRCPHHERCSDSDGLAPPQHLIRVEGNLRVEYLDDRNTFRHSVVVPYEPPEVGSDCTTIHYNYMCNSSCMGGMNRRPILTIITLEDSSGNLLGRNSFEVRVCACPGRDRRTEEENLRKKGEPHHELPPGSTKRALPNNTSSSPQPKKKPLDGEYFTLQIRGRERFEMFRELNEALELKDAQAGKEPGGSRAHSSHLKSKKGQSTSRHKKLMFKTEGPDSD

For `O=C(Nc1ccccc1Br)NC1CCN(c2ccc(C(F)(F)F)cn2)C1` (stereo unspecified), the nuclei count, normalised in assay [1] (setting [3]) was 102%; in assay [1] (setting [4]) it was 96.3%. Also, the p53-positive nuclei, normalised in assay [2] (setting [5]) is -0.163% (inactive); in assay [2] (setting [6]), -0.314%.
With `CCCCC/C=C\C/C=C\C/C=C\C/C=C\CCCC(=O)C(F)(F)F`, the nuclei count, normalised in assay [1] (measured here: cell number at 24 h, concentration not given here) was found to be 108%; in assay [1] (measured here: cell number at 48 h, concentration not given here), 109%. In addition, the p53-positive nuclei, normalised was -0.148% (inactive) in assay [2] (concentration not given here) and -0.0854% in assay [2] (measured here: p53 positive nuclei at 24 h, concentration not given here).
As to `Nc1ncn([C@@H]2O[C@@H](CO)[C@H](O)[C@@H]2O)c(=O)n1`, the nuclei count, normalised in assay [1] (setting [7]) came to 122%; in assay [1] (setting [8]), 116%; in assay [1] (setting [9]), 110%; in assay [1] (setting [10]), 65.9%; in assay [1] (setting [11]), 122%; in assay [1] (setting [12]) it was 116%. Also, the nuclei count, normalised in assay [1] (setting [13]) was 111%; in assay [1] (setting [14]), 63.4%. Besides, the p53-positive nuclei, normalised is -0.241% (inactive) in assay [2] (setting [15]); -0.762% (inactive) in assay [2] (setting [16]); -0.515% (inactive) in assay [2] (setting [17]); 0.325% (inactive) in assay [2] (setting [18]); 1.31% in assay [2] (setting [19]); -0.12% in assay [2] (setting [20]). Besides, the p53-positive nuclei, normalised amounted to 0.0304% in assay [2] (setting [21]) and 0.106% in assay [2] (setting [22]).
Consider `CC(=O)NC(CC(C)C)C(=O)NC(CC(C)C)C(=O)NC(C=O)CCCN=C(N)N` (stereo unspecified), for which the nuclei count, normalised came to 88.7% in assay [1] (setting [7]); 87.3% in assay [1] (setting [8]); 62.5% in assay [1] (setting [9]); 67.4% in assay [1] (setting [10]); 91.5% in assay [1] (setting [11]); 90.5% in assay [1] (setting [12]). In addition, the nuclei count, normalised came out at 69% in assay [1] (setting [13]) and 72.9% in assay [1] (setting [14]). The p53-positive nuclei, normalised in assay [2] (setting [15]) is 0.011% (inactive); in assay [2] (setting [16]) it was -0.0354% (inactive); in assay [2] (setting [17]), -0.0908% (inactive); in assay [2] (setting [18]), -0.0909% (inactive); in assay [2] (setting [19]), -0.0474%; in assay [2] (setting [20]) it was -0.0442%. Further, the p53-positive nuclei, normalised in assay [2] (setting [21]) is 0.0943%; in assay [2] (setting [22]), -0.12%.
As for `CC(C)CC(C=O)NC(=O)C(CC(C)C)NC(=O)C(CC(C)C)NC(=O)OCc1ccccc1` (stereo not drawn) (Cbz-Leu-Leu-Leu-aldehyde; configuration not given here), the nuclei count, normalised came to 112% in assay [1] (measured here: cell number at 24 h, Library stock concentration: 46 uM); 112% in assay [1] (measured here: cell number at 24 h, Library stock concentration: 278 uM); 62% in assay [1] (measured here: cell number at 24 h, Library stock concentration: 1.67 mM); 46.1% in assay [1] (setting [3]); 59.9% in assay [1] (setting [10]); 111% in assay [1] (measured here: cell number at 48 h, Library stock concentration: 46 uM). For the same compound, the nuclei count, normalised in assay [1] (measured here: cell number at 48 h, Library stock concentration: 278 uM) worked out at 104%; in assay [1] (measured here: cell number at 48 h, Library stock concentration: 1.67 mM), 46.9%; in assay [1] (setting [4]) it was 38.7%; in assay [1] (setting [14]) it was 46.7%. The p53-positive nuclei, normalised was -0.152% (inactive) in assay [2] (Library stock concentration: 46 uM); 0.0393% (inactive) in assay [2] (Library stock concentration: 278 uM); 92% (active) in assay [2] (Library stock concentration: 1.67 mM); 92% (active) in assay [2] (setting [5]); 106% (active) in assay [2] (setting [18]); 0.0832% in assay [2] (measured here: p53 positive nuclei at 24 h, Library stock concentration: 46 uM). Moreover, the p53-positive nuclei, normalised is -0.0262% in assay [2] (measured here: p53 positive nuclei at 24 h, Library stock concentration: 278 uM); 44.6% in assay [2] (measured here: p53 positive nuclei at 24 h, Library stock concentration: 1.67 mM); 87.5% in assay [2] (setting [6]); 135% in assay [2] (setting [22]).
Consider `CC(NC(=O)C(Cc1ccccc1)NC(=O)OCc1ccccc1)C(=O)CF` (stereo unspecified), for which the nuclei count, normalised came out at 108% in assay [1] (setting [3]) and 101% in assay [1] (setting [4]). In addition, the p53-positive nuclei, normalised in assay [2] (setting [5]) is -0.054% (inactive); in assay [2] (setting [6]), -0.116%.
For the compound `C=CC(=O)N1CCc2ccc(-n3c(=O)ccc4cnc5ccc(-c6cnn(C)c6)cc5c43)cc21`, the nuclei count, normalised in assay [1] (setting [7]) worked out at 107%; in assay [1] (setting [8]), 102%; in assay [1] (setting [9]), 74.7%; in assay [1] (setting [10]) it was 48.5%; in assay [1] (setting [11]), 108%; in assay [1] (setting [12]), 102%. For the same compound, the figures for the nuclei count, normalised in assay [1] (setting [13]) and in assay [1] (setting [14]) were 84.2% and 37.4%, respectively. Besides, the p53-positive nuclei, normalised in assay [2] (setting [15]) was -0.0335% (inactive); in assay [2] (setting [16]), -0.203% (inactive); in assay [2] (setting [17]), -0.00288% (inactive); in assay [2] (setting [18]) it was 0.846% (inactive); in assay [2] (setting [19]) it was -0.0563%; in assay [2] (setting [20]), -0.129%. In addition, the p53-positive nuclei, normalised is -0.129% in assay [2] (setting [21]) and 0.0284% in assay [2] (setting [22]).
With `CS(=O)(=O)c1ccc(C(CC2CCCC2)C(=O)Nc2nccs2)cc1` (stereo unspecified), the nuclei count, normalised in assay [1] (setting [7]) amounted to 117%; in assay [1] (setting [8]), 108%; in assay [1] (setting [9]), 110%; in assay [1] (setting [10]), 109%; in assay [1] (setting [11]), 110%; in assay [1] (setting [12]), 104%. The nuclei count, normalised in assay [1] (setting [13]) came out at 100%; in assay [1] (setting [14]), 106%. The p53-positive nuclei, normalised is 0.258% (inactive) in assay [2] (setting [15]); 0.124% (inactive) in assay [2] (setting [16]); 0.01% (inactive) in assay [2] (setting [17]); -0.00666% (inactive) in assay [2] (setting [18]); -0.031% in assay [2] (setting [19]); -0.122% in assay [2] (setting [20]). Moreover, the p53-positive nuclei, normalised in assay [2] (setting [21]) is 0.0254%; in assay [2] (setting [22]) it was -0.0737%.

Values taken from PubChem BioAssay AID1508601 (ICCB-Longwood Screening Facility, Harvard Medical School, 2020).
